Data as given in the supplement of paper PMC10981050.
Counter-ions that a name gives are not always drawn.

Tested on: MOLM14
Assay: cell viability relative to vehicle control; higher = less cytotoxic
Conditions: 10 µM; SRSF2 genotype: SRSF2 wt/wt
Procedure, shortened: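 CRISPR-edited mutant clones and isogenic wild-type clones from four leukaemia lines were screened against Selleck bioactive, kinase and epigenetic probe libraries, with identity-inconsistent compounds excluded. Each compound was acoustically dispensed at a single 10 µM dose into 384-well plates holding 2000 cells in 50 µL medium per well. After 48 h the supernatant was removed and CellTiter-Glo luminescence was read. Viability was expressed as percent of the on-plate vehicle control and analysed in Genedata Screener.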

SMILES	cell viability
Cc1ccc2nc(NC(=O)CSc3nc4c(c(=O)n3-c3ccccc3)SCC4)sc2c1	93.3%
COC(=O)C1=C(C)NC(C)=C(C(=O)OCCN(C)Cc2ccccc2)C1c1cccc([N+](=O)[O-])c1 (stereo not given) [Nicardipine HCl]	81.1%
O=C(O)c1cccnc1Nc1cccc(C(F)(F)F)c1 [Niflumic acid]	98.5%
Cc1cc(Nc2cc(N3CCN(C)CC3)nc(/C=C/c3ccccc3)n2)n[nH]1 [ENMD-2076 L-(+)-Tartaric acid]	6.51%
CC(C)[C@H]1CC[C@H](C(=O)N[C@H](Cc2ccccc2)C(=O)O)CC1 [Nateglinide (Starlix)]	99.3%
O=C1C[C@@H](c2ccc(O)cc2)Oc2cc(O)cc(O)c21 [Naringenin]	112%
C=CC(=O)N1CCC[C@@H](n2nc(-c3ccc(Oc4ccccc4)cc3)c3c(N)ncnc32)C1	17.8%
CC(=O)OC(CC(C)C1=C2CC(O)C3C4(C)CCC(=O)C(C)(C)C4CCC3(C)C2(C)CC1)C1OC1(C)C (stereo not given) [Alisol B Acetate]	87.8%
CC(=O)Nc1cccc2c1c(Sc1ccc(Cl)cc1)c(C)n2CC(=O)O	106%
Cc1cc(NS(=O)(=O)c2ccc(N)cc2)no1 [Sulfamethoxazole sodium]	104%
C[C@@H]1O[C@@H](O[C@H]2[C@H](Oc3cc(O)c4c(c3)O[C@H](c3ccc(O)cc3)CC4=O)O[C@H](CO)[C@@H](O)[C@@H]2O)[C@H](O)[C@H](O)[C@H]1O [Naringin (Naringoside)]	109%
C[C@]12CC[C@H](O)CC1=CC[C@@H]1[C@@H]2CC[C@]2(C)C(n3cnc4ccccc43)=CC[C@@H]12 [Galeterone (TOK-001)]	97.8%
COc1cc(C(=O)N(CCCc2ccccc2)Cc2ccc(CC(=O)O)cc2)cc(OC)c1C	99.4%
Oc1ccc(OC2CCCCO2)cc1 (stereo not given) [Deoxyarbutin]	81.9%
NS(=O)(=O)c1ccccc1 [Benzenesulfonamide]	106%
COc1ccc([C@@H]2CC(=O)c3c(O)cc(O[C@@H]4O[C@H](CO)[C@@H](O)[C@H](O)[C@H]4O[C@@H]4O[C@@H](C)[C@H](O)[C@@H](O)[C@H]4O)cc3O2)cc1 [Poncirin]	94.7%
CC(=O)Oc1cc(C(F)(F)F)ccc1C(=O)O [Triflusal]	101%
OC1OC[C@@H](O)[C@@H](O)[C@@H]1O (stereo partly drawn) [D(-)-Arabinose]	111%
CC[C@@H]([C@H](C)O)n1ncn(-c2ccc(N3CCN(c4ccc(OC[C@@H]5CO[C@@](Cn6cncn6)(c6ccc(F)cc6F)C5)cc4)CC3)cc2)c1=O [Posaconazole]	85.5%
Nc1nc(-c2nn(Cc3ccccc3F)c3ncccc23)ncc1C1CC1	104%

SMILES	cell viability
COc1cc2c(cc1OC)[C@@H](Cc1ccc(O)c(Oc3cc4c(cc3OC)CCN(C)[C@@H]4Cc3ccc(O)cc3)c1)N(C)CC2 [Liensinine]	83.3%
NC(=O)c1cnccn1 [Pyrazinamide (Pyrazinoic acid amide)]	105%
CC(C)(C)NS(=O)(=O)c1cncc(-c2cc(F)c3nc(N)nn3c2)c1	103%
CC(=O)O[C@@H]1C[C@@]23C[C@@]24CC[C@H](O[C@@H]2OC[C@@H](O)[C@H](O)[C@H]2O)C(C)(C)[C@@H]4CC=C3[C@]2(C)C[C@@H]3OC4(C[C@@H](C)[C@@H]3[C@@]12C)OC(O)C1(C)OC41 (stereo not given in full) [Cimicifugoside]	106%
O=C(O)c1ccc(CN2CCC(CN[C@@H]3C[C@H]3c3ccccc3)CC2)cc1	87.2%
CN1C(N)=N[C@](C)(c2cc(NC(=O)c3ccc(F)cn3)ccc2F)CS1(=O)=O [Verubecestat (MK-8931)]	100%
O=C[C@H](O)[C@@H](O)[C@H](O)CO [Xylose]	95.2%
COc1ccc(CCNCC(O)COc2cccc(C)c2)cc1OC (stereo not given) [Bevantolol hydrochloride]	91.2%
C/C=C1\[C@H]2C=C(C)C[C@]1(N)c1ccc(=O)[nH]c1C2 [(-)-Huperzine A (HupA)]	110%
COC(=O)CCC(C)C1CCC2C3C(O)CC4CC(O)CCC4(C)C3CC(O)C12C (stereo not given) [Methyl Cholate]	89%
Cc1cccc(C)c1NC(=O)c1cc(S(N)(=O)=O)c(Cl)cc1O [Xipamide]	107%
Cn1nnc2c(C(N)=O)ncn2c1=O [Temozolomide]	99.2%
COc1ccc(Oc2cc(NCCC(F)(F)F)c3ncc(-c4ccc(C(=O)NC5CC5)c(C)c4)n3n2)c(F)c1F	42.6%
NC(=O)Cc1c[nH]c2ccccc12 [Indole-3-acetamide]	103%
COc1ccc(CC(=O)O)cc1OC [Homoveratrumic acid]	92.8%
COc1ccc2c(c1O)-c1c(O)c(OC)cc3c1[C@H](C2)[N+](C)(C)CC3 [Magnoflorinechloride]	102%
CC(c1cc2ccccc2s1)N(O)C(N)=O (stereo not given) [Zileuton]	98.1%
Cc1c(C(=O)N2CCOc3ccc(-c4ccc(N)nc4)cc3C2)ccc(S(C)(=O)=O)c1F	63.6%
CC(C)(Oc1ccc(Cl)cc1)C(=O)OCCOC(=O)c1cccnc1 [Etofibrate]	101%
COc1cc(-c2oc3cc(O)cc(O)c3c(=O)c2OC2OC(COC3OC(C)C(O)C(O)C3O)C(O)C(O)C2OC2OC(C)C(O)C(O)C2O)ccc1O (stereo not given) [Typhaneoside]	106%
